High-throughput results: PubChem, several laboratories
Only some compounds are listed: those with a hit (about 3.8% of all), similar ones and a draw of the others.
Ecoli rRNA inh = reduced GFP signal of wild-type E. coli, primary screen, bacterial rRNA inhibitor project, GFP/RFP fluorescence, OD600, single point | AID 720706, 2013 | 350,000 compounds, 1.6% hits | GFP signal change (wild-type ribosome), % (no concentration beside the values) | E. coli WT GFP vs humanized-ribosome RFP mutants, 24 h; stronger effect = lower value; DMSO median 0, no signal -100;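 active = significant combined selectivity score with lowered wild-type GFP, culture density cut under 30%, mutant RFP and density less affected; inactive = any of these conditions unmet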
ADAM10 inh = human ADAM10 inhibitors, primary screen, biochemical, QFRET, HTS; recombinant ADAM10, EDANS/DABCYL FRET peptide cleavage, 3 h; Disintegrin and metalloproteinase domain-containing protein 10 (Homo sapiens), O14672; inhibition, % at 7 µM; 370,000 compounds, 0.62% hits; AID 720582, 2013;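 active = inhibition above a per-campaign cutoff equal to the mean of compounds falling between control-based bounds plus 3 SD, cut at about 20% in these data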;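 also: 0% = DMSO wells while the 100% control is not disclosed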
KLK7 zymogen act = proKLK7 zymogen activators, primary screen, biochemical, fluorescence intensity; Kallikrein-7 (Homo sapiens), P49862; purified proKLK7, EDANS-DABCYL substrate fluorescence; 100% is mature enzyme control, 0% vehicle; activation, % at 7 µM; 370,000 compounds, 0.9% hits;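 active = activation above the mean of all tested compounds plus 3 SD, computed per campaign excluding outliers beyond control limits, cut at about 13% in these data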
Target sequence (P49862 whole entry, looked up): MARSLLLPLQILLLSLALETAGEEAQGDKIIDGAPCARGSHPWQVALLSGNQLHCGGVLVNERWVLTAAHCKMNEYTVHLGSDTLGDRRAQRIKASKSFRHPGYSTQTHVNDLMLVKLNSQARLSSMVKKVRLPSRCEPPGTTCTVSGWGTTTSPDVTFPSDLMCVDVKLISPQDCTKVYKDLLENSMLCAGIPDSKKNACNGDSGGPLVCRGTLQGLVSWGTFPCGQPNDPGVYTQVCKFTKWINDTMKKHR
ADAM17 inh = ADAM17 inhibitors, primary screen, biochemical, QFRET; 370,000 compounds, 0.83% hits; AID 720648, 2013; Disintegrin and metalloproteinase domain-containing protein 17 (Homo sapiens), P78536; inhibition, % at 6.95 µM; recombinant ADAM17, EDANS/DABCYL FRET peptide cleavage;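 active = inhibition above the mean of compounds lying between control limits plus 3 SD, set per campaign, cut at about 8.5% in these data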;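 also: 0% = DMSO-only wells as the low control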
FGF22 binding = binders of human FGF22 protein, primary screen, FGF22 synaptogenesis inhibitor project, biophysical, thermal shift, single point. Fibroblast growth factor 22 (Homo sapiens), Q9HCT0. recombinant FGF22 thermal shift, SYPRO orange fluorescence; percent of sucrose octasulfate shift, DMSO zero. 340,000 compounds, 1.5% hits. activity (Tm shift, normalised), % at 9.99 µM;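 active = mean Tm shift, scaled 0 neutral to 100 positive control, at about 1.3% or above, every replicate too, limit read from the data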
Target sequence (Q9HCT0 whole entry, looked up): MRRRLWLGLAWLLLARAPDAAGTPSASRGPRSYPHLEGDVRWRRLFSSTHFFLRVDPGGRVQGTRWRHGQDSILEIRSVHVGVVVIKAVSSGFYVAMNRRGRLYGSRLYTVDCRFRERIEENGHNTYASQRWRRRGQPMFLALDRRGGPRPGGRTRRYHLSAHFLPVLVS
ADAM10 confirm = human ADAM10 inhibitors, confirmation, biochemical, QFRET, triplicate; AID 743208, 2013; inhibition, % at 6.95 µM; ADAM10 QFRET peptide cleavage, EDANS fluorescence; 2,100 compounds, 1% hits; shares compounds with ADAM10 inh;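 active = inhibition above about 20% chosen separately for each screening run, limit read from the data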;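 also: 0% = DMSO wells and 100% = marimastat wells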
ADAM17 ctr = ADAM17 inhibitors, counter-screen for ADAM10 exosite inhibitor project, biochemical, QFRET, high throughput; inhibition, % at 6.95 µM; ADAM17 QFRET peptide cleavage, EDANS fluorescence; AID 743214, 2013; 2,100 compounds, 0.5% hits; shares compounds with ADAM10 inh;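 active = mean triplicate inhibition above the solvent-only control wells' mean plus 3 SD, cut at about 12% in these data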;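 also: 0% = DMSO wells and 100% = marimastat wells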
Active calls of the source: *; x = no result shown.

SMILES	Ecoli rRNA inh	ADAM10 inh	KLK7 zymogen act	ADAM17 inh	FGF22 binding	ADAM10 confirm	ADAM17 ctr
COc1cccc(-c2ccc3n(c2=O)C[C@@H]2[C@@H](CO)[C@H](C(=O)NC4CCCC4)[C@H]3N2C)c1	-0.2	x	x	x	-0.2	x	x
N#C/C(=C(\O)c1ccco1)c1ccccn1	x	6.0	-0.4	-2.9	x	x	x
O=C([C@H]1[C@H](CO)[C@H]2Cn3c(cccc3=O)[C@@H]1N2C(=O)CC1CC1)N1CCCCC1	1.6	x	x	x	-0.1	x	x
COc1ccc2c3c(n(C)c2c1)[C@H](CO)N(C(=O)NC(C)C)CC31CCN(CC2CCCC2)CC1	3.4	x	x	x	-0.3	x	x
Cc1noc(C)c1S(=O)(=O)N(C)C[C@H]1OCCCC[C@@H](C)Oc2ccc(NC(=O)C3CCCCC3)cc2C(=O)N([C@@H](C)CO)C[C@H]1C	-5.9	x	x	x	0.9	x	x
CCN(c1ccccc1)S(=O)(=O)c1ccc(Cl)c(NC(=O)COC(=O)c2ccc(O)cc2)c1	x	20.1*	0.1	2.0	x	2.7	0.4
Cc1ccc(Cn2nnc3c(=O)[nH]c(C4CCN(S(=O)(=O)c5ccc(S(=O)(=O)NC6CC6)cc5)CC4)nc32)cc1	-1.9	19.8*	0.4	5.0	0.1	3.0	1.0
NC(=O)c1ccccc1NC(=O)/C=C/c1ccc(Cl)cc1	x	-3.4	-0.5	-3.5	x	x	x
C[C@@H]1CCCCO[C@@H](CN(C)Cc2ccc(C(F)(F)F)cc2)[C@H](C)CN([C@@H](C)CO)C(=O)c2cc(NS(=O)(=O)c3ccc(Cl)cc3)ccc2O1	-2.4	x	x	x	0.1	x	x
CC(=O)c1ccc(OCC(=O)N2CCN(S(=O)(=O)c3ccc(C)cc3C)CC2)cc1	13.4	83.8*	-0.2	0.2	-0.1	-1.4	0.1
CC(C)CC#Cc1ccc2c(c1)O[C@H](CN(C)Cc1cccc(F)c1)[C@H](C)CN([C@@H](C)CO)S2(=O)=O	-6.4	x	x	x	-0.3	x	x
COc1ccc2nc(NNC(=O)COc3ccccc3)sc2c1	-3.2	-1.6	0.5	-3.4	0.0	x	x
CSCCC(NC(=O)c1ccccc1)C(=O)OCC(=O)Nc1ccc(C)c(Cl)c1 (stereo unspecified)	x	32.4*	0.3	4.5	x	5.9	1.4
COc1ccc(CC(=O)O/N=C(\N)c2ccncc2)cc1OC	x	3.9	0.1	-0.9	-0.3	x	x
Cc1scc(C(=O)NNC(=S)NC(C)c2ccccc2)c1C (stereo unspecified)	-20.4*	27.4*	0.0	4.8	0.4	0.3	0.3
Cc1nn(C)cc1CNC(=O)Nc1ccc(Br)cc1Cl	x	85.3*	0.4	2.4	x	-0.6	-0.2
O=C(NNC(=O)c1sc2ccccc2c1Cl)Nc1ccc(Cl)cc1	-20.4*	19.8*	0.2	5.1	x	0.2	0.3
O=C(COc1ccc(S(=O)(=O)Nc2ccccc2)cc1)NCc1ccccn1	19.2	74.5*	-0.2	-3.4	-0.1	-0.8	-0.3
Cc1cccc(NC(=S)NNC(=O)c2cccc([N+](=O)[O-])c2)c1	-11.2	20.8*	-0.3	2.8	-0.2	-2.4	0.1
Cc1cccc(N2CCN(S(=O)(=O)c3ccc4c(c3)CC(=O)N4C)CC2)c1C	7.4	21.4*	-0.1	0.7	0.0	0.9	0.9
